# From PubChem BioAssay
# Activity calls are given as the source filed them.
# Columns and labels:
# [1] = small molecules captured by biotinylated probe aFSTL3 – biochemical, small-molecule microarray, fluorescence 635/667, stem cell growth factor project, primary screen (AID 1064); conditions: higher = more signal;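 further: measures binding of the biotinylated anti-FSTL3 antibody to printed compounds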
# [2] = binders from COS7 lysate, DM2A8 probe, primary screen, torsin A project, cell lysate, small-molecule microarray, fluorescence 635/667 (AID 1065); conditions: higher = more signal, COS7 lysate expressing mutant human TOR1A
# [3] = small molecules captured by biotinylated probe aFGF2 – biochemical, small-molecule microarray, fluorescence 635/667, stem cell growth factor project, primary screen (AID 1067); conditions: higher = more signal;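 further: measures binding of biotinylated aFGF2 protein to printed compounds on slides; z-score merges feature fluorescence and signal-to-noise across triplicate slides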
# [4] = small molecules captured by biotinylated probe aFGF10 – biochemical, small-molecule microarray, fluorescence 635/667, stem cell growth factor project, primary screen (AID 1071); conditions: higher = more signal;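 further: score merges 667 nm spot intensity and signal to noise from triplicate slides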
# [5] = molecular target: Neurogenic locus notch homolog protein 2 (Homo sapiens) (UniProt Q04721); test: small molecules binding Notch2 protein – biochemical, small-molecule microarray, 635 nm fluorescence, stem cell growth factors, primary screen (AID 1073); conditions: higher = more signal
# [6] = molecular target: Pro-neuregulin-1, membrane-bound isoform (Homo sapiens) (UniProt Q02297); test: small molecules binding neuregulin-1 protein – biochemical, small-molecule microarray, fluorescence 635/667, psychiatric disease protein project, primary screen (AID 1075); conditions: NRG1 binding, 635 nm fluorescence, higher = more signal;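 further: score combines 667 nm spot fluorescence with signal to noise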
# [7] = tested on: Neuregulin-1 EGF-like domain; test: small molecules binding NRG1 EGF domain – biochemical, small-molecule microarray, 635 nm fluorescence, primary screen (AID 1081); conditions: higher = more signal;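 further: binding of the protein to compounds printed on small-molecule microarray slides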
# [8] = FRG1 expression reporter modulators in myotubes – cell-based, C2C12 myotubes, firefly/Renilla luciferase, luminescence, FRG1 inhibition for FSHD, primary screen (AID 1084); conditions: FRG1 promoter luciferase, higher = more signal, called active from +8 up or from −8 down
# [9] = small molecules captured by biotinylated probe aFST – biochemical, small-molecule microarray, fluorescence 635/667, stem cell growth factor project, primary screen (AID 1086); conditions: higher = more signal;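 further: score merges 667 nm fluorescence with signal-to-noise of each printed compound spot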
# [10] = binders of probe aHhip on microarray, primary screen, stem cell growth factor project, biochemical, small-molecule microarray, fluorescence 635/667 (AID 1087); conditions: higher = more signal;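 further: score merges spot fluorescence at 667nm with spot signal to noise ratio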
# [11] = tested on: PRMT1 (protein arginine N-methyltransferase 1); test: small molecules binding arginine methyltransferase PRMT1 – biochemical, small-molecule microarray, 635 nm fluorescence, primary screen (AID 1088); conditions: higher = more signal;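 further: binding of Prmt1 protein to compounds spotted on small-molecule microarray slides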
# [12] = growth effects on S. cerevisiae YJM789 – YJM789 clinical isolate, OD600, 24 h, basal, primary screen (AID 1089); conditions: higher = more signal, called active from +8 up or from −8 down;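 further: growth of clinical yeast isolate S. cerevisiae YJM 789 seeded 1000 cells per well; test concentration not given here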
# [13] = S. pombe growth modifiers, basal conditions – strain 972, OD600, 24 h, no modulator, primary screen (AID 1090);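 further: basal condition with compound alone and no growth modifier present; test concentration not given here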; conditions: S. pombe 972 growth, higher = more signal, called active from +8 up or from −8 down
# [14] = budding yeast growth modifiers under rapamycin – strain BY4716, OD600, 96 h, primary screen (AID 1091); further: test concentration not given here; conditions: S. cerevisiae BY4716 + rapamycin, higher = more signal, called active from +8 up or from −8 down
# [15] = molecular target: Torsin-1A-interacting protein 2 (Homo sapiens) (UniProt Q8NFQ8); test: small molecules binding lysate-expressed LULL1 – cell lysate, human LULL1 lysate, 635/667 nm fluorescence, primary screen (AID 1092); conditions: small-molecule microarray, hLULL1 lysate binding, 635 nm fluorescence; higher = more signal;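 further: probe is lysate of COS7 cells overexpressing human LULL1; score merges per-feature 667 nm fluorescence with signal-to-noise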
# [16] = optical density change of DRC41 E. coli – strain DRC41, OD650, 24 h, E. coli filamentation project, primary screen (AID 1093);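 further: MC1000 strain lacking acrAB efflux and sulA so SOS filamentation is blocked; test concentration not given here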; conditions: E. coli DRC41 growth, higher = more signal, called active from +8 up or from −8 down
# [17] = probe aLefty2 binding to arrayed compounds – biochemical, biotinylated probe, 635/667 nm fluorescence, primary screen (AID 1094); conditions: small-molecule microarray, higher = more signal;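 further: score merges spot fluorescence near 667 nm with spot signal-to-noise ratio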
# [18] = tested on: Noggin (protein binding on small-molecule microarray); test: small molecules binding Noggin protein – biochemical, 635/667 nm fluorescence, primary screen (AID 1095); conditions: 635 nm fluorescence, higher = more signal;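 further: score merges 667 nm feature fluorescence with signal to noise over triplicate slides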
# [19] = molecular target: Neurogenic locus notch homolog protein 3 (Homo sapiens) (UniProt Q9UM47); test: small molecules binding NOTCH3 protein – biochemical, 635/667 nm fluorescence, primary screen (AID 1096); conditions: small-molecule microarray, 635 nm fluorescence, higher = more signal
# [20] = probe aEGFR binding to arrayed compounds – biochemical, biotinylated probe, 635/667 nm fluorescence, primary screen (AID 1097); conditions: small-molecule microarray, higher = more signal;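 further: probe is a biotinylated anti-EGFR antibody binding compounds printed on slides; score combines fluorescence near 667 nm and signal to noise of each spot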
# Chain of Torsin-1A-interacting protein 2 (Homo sapiens) (Q8NFQ8 whole entry, looked up): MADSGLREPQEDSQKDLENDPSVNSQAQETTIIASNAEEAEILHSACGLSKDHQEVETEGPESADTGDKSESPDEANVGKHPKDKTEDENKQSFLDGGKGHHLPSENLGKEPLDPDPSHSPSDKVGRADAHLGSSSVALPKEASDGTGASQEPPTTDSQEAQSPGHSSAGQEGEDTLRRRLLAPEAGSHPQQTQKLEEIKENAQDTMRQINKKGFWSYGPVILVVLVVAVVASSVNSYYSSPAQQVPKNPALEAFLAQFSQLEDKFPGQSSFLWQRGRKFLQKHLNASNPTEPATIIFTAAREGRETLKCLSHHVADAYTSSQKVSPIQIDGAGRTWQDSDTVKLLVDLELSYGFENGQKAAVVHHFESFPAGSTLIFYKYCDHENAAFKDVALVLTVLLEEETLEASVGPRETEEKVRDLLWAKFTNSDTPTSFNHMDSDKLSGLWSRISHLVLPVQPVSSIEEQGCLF
# Chain of Neurogenic locus notch homolog protein 2 (Homo sapiens) (Q04721 whole entry, looked up, canonical isoform): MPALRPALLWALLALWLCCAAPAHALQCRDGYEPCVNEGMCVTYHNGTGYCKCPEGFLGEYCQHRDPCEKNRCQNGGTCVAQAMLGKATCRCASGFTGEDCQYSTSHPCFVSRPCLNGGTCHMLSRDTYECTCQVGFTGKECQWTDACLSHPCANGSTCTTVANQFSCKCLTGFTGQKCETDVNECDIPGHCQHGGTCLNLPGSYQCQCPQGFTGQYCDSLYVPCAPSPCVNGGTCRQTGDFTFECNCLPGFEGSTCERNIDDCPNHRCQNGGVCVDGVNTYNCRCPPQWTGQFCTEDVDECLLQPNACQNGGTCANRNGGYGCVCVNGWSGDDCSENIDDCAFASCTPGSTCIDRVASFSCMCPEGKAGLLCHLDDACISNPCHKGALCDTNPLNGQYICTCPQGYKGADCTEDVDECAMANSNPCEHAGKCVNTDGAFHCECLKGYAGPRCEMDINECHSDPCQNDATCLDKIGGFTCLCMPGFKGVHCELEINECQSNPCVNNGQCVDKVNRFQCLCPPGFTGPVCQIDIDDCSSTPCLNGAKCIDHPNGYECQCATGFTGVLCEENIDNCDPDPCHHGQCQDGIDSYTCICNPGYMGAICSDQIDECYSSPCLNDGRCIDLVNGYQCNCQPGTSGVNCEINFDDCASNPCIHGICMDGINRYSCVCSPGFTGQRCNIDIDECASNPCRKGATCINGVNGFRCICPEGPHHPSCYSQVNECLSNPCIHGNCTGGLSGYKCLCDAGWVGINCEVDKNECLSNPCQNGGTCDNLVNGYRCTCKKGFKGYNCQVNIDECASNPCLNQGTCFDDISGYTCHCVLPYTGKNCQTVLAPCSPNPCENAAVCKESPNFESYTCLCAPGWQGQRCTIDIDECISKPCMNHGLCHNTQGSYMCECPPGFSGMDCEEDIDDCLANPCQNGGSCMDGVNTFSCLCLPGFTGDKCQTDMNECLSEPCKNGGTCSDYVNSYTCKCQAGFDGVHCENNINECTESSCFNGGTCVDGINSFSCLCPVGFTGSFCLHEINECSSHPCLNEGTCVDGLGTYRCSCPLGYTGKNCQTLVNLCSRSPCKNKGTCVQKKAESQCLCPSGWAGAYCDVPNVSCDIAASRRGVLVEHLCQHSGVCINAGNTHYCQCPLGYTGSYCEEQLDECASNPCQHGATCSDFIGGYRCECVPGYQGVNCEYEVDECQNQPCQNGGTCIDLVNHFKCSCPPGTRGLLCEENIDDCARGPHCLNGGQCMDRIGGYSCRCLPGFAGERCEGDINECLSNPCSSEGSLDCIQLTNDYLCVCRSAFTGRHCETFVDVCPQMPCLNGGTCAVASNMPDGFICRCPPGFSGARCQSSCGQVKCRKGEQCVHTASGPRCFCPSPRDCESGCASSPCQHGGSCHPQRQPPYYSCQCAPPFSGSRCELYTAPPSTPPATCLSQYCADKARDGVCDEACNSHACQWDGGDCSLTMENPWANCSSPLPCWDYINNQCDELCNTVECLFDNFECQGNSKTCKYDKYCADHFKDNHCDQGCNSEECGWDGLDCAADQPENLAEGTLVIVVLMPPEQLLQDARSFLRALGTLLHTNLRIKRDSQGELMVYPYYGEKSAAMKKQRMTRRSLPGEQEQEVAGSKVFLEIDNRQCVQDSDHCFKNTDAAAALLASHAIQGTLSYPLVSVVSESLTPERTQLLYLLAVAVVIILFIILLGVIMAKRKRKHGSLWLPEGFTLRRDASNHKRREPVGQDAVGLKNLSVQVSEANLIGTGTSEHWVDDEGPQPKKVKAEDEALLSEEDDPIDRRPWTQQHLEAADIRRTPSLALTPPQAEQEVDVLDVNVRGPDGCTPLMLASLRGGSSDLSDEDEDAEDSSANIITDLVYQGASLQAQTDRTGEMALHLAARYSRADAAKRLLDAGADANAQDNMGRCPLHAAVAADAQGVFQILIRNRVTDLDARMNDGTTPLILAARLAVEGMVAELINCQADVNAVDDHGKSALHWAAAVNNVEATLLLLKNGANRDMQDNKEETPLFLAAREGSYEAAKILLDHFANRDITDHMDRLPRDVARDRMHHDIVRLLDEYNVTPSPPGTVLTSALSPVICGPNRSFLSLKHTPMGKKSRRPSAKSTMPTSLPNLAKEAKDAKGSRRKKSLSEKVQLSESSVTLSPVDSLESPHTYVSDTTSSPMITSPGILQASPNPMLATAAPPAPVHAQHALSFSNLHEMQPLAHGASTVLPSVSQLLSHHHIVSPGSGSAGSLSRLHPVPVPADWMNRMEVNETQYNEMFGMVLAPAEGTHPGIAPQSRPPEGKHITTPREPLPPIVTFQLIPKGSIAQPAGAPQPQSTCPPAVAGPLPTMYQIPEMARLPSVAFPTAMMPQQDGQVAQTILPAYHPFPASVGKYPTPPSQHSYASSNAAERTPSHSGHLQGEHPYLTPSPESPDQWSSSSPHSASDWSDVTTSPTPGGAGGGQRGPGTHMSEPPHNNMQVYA
# Chain of Pro-neuregulin-1, membrane-bound isoform (Homo sapiens) (Q02297 whole entry, looked up, the tested form may be a part, canonical isoform): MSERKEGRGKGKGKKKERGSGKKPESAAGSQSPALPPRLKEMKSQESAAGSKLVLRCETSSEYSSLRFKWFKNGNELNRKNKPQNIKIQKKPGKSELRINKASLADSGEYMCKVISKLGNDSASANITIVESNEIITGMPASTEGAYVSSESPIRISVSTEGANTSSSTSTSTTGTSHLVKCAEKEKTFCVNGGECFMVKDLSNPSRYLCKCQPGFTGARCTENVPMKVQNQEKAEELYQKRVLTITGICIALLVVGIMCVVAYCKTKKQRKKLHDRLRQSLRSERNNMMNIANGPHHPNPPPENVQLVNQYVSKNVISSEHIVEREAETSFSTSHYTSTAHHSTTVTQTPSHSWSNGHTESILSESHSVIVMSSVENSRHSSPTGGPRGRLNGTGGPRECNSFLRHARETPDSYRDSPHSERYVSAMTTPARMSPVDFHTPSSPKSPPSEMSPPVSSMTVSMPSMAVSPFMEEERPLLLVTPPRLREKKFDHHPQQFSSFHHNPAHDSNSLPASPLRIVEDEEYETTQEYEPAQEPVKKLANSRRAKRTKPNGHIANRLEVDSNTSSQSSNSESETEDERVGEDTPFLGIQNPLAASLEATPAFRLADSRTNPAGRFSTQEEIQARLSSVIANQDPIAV
SMILES,composite z-score [1],composite z-score [2],composite z-score [3],composite z-score [4],composite z-score [5],composite z-score [6],composite z-score [7],z-score [8],composite z-score [9],composite z-score [10],composite z-score [11],z-score [12],z-score [13],z-score [14],composite z-score [15],z-score [16],composite z-score [17],composite z-score [18],composite z-score [19],composite z-score [20]
O=C1O[C@@H](c2ccccc2)[C@@H](c2ccccc2)N2[C@@H](c3ccc(O)cc3)[C@]3(C(=O)Nc4ccc(C#CCCO)cc43)[C@@H](C(=O)Nc3nc4ccccc4s3)[C@H]12,0.0071,1.27,-0.0721,0.987,0.37,1.45,1.19,0.213 (inactive),0.158,-0.236,1.55,0.782 (inactive),0.403 (inactive),1.93 (inactive),2.81,0.887 (inactive),-0.119,1.35,0.851,-0.0036
CO[C@H]1O[C@H](CO)[C@@H](OC(=O)c2ccc(Br)cc2)[C@@H]2OC(=O)[C@@H](Cc3ccc4ccccc4c3)C/C=C/C[C@H](Cc3ccc4ccccc4c3)C(=O)O[C@@H]12,-0.248,-0.08,0.0289,0.622,0.714,1.74,1.2,-1.14 (inactive),0.349,1.2,1.45,-2.76 (inactive),-2.35 (inactive),-0.842 (inactive),2.82,0.0001 (inactive),-0.0375,0.0104,0.478,-0.112
CCOC(=O)C[C@H]1[C@H](OC(=O)c2ccccc2-c2ccccc2)[C@@H](NC(=O)c2ccc3ccccc3n2)c2cc(OCCCO)ccc2N1C(=O)c1ccc2ccccc2n1,-0.348,0.749,-0.074,0.304,0.607,0.189,0.0721,0.075 (inactive),0.189,-0.0994,0.215,-0.717 (inactive),-0.653 (inactive),-0.299 (inactive),0.84,0.597 (inactive),-0.269,0.283,0.598,-0.0512
CO[C@H]1O[C@H](CO)[C@@H](OC(=O)Nc2ccc(Oc3ccccc3)cc2)[C@H](OC(=O)Nc2ccccc2-c2ccccc2)[C@@H]1OC(=O)Nc1ccccc1-c1ccccc1,0.531,1.21,0.0325,1.02,1.57,1.59,1.18,1.17 (inactive),1.03,-0.121,1.54,1.96 (inactive),0.592 (inactive),0.974 (inactive),2.72,1.39 (inactive),0.143,0.156,1.12,0.425
CC(C)C(CO)N1C(=O)[C@]2(C)C3C(=O)OCCC/C=C\[C@H]3OC23C=CCN(c2ccc(Cl)cc2)C(=O)[C@@H]13 (stereo not given in full),0.0972,-0.481,-0.101,-0.17,-0.689,0.344,1.11,0.0186 (inactive),0.0043,-0.0994,0.88,-0.579 (inactive),-1.14 (inactive),-0.268 (inactive),3.28,-0.718 (inactive),-0.0458,-0.608,0.0253,-0.155
C[C@H]1ON(c2ccc(C(=O)OC(C)(C)C)cc2)[C@@H](c2ccc(O)cc2)[C@@H]1C(=O)N1C(=O)OC[C@@H]1c1ccccc1,-0.565,-0.156,-0.117,0.686,1.42,0.464,1.15,-0.308 (inactive),0.184,-0.0022,1.51,0.657 (inactive),-1.95 (inactive),31.6 (active),1.69,-0.661 (inactive),-0.33,0.819,1.05,-0.0315
C=CCOC(=O)[C@H]1[C@@H]2C(=O)O[C@@H](c3ccccc3)[C@@H](c3ccccc3)N2[C@@H](c2ccc(OCCOC(=O)[C@H]3C[C@H]4C(=O)N[C@@H](Cc5ccccc5)C(=O)N4[C@H]3c3ccc(O)cc3)cc2)[C@]12C(=O)Nc1ccc(I)cc12,0.558,0.412,-0.0093,0.979,0.779,0.932,1.21,0.808 (inactive),2.17,-0.582,1.55,0.827 (inactive),1.36 (inactive),3.95 (inactive),2.39,-0.305 (inactive),-0.0267,1.69,1.05,-0.118
[N-]=[N+]=Nc1ccccc1C[C@]1(C(=O)NCc2ccccc2)N=C(c2ccc(OCCCO)cc2)O[C@H]1c1ccccc1,0.0843,0.984,0.0898,0.584,1.61,1.86,1.2,-2.1 (inactive),1.22,0.0515,1.56,-0.623 (inactive),0.69 (inactive),17.8 (active),3.34,0.7 (inactive),0.206,0.383,1.12,0.048
CC(C)(C)OC(=O)CC[C@@]1(C(=O)O)N=C(c2ccc(OCCCO)cc2)O[C@@H]1c1ccccc1CN=[N+]=[N-],0.761,0.348,0.0732,0.246,0.717,1.03,1.19,5.39 (inactive),0.971,0.259,1.29,0.947 (inactive),0.642 (inactive),0.0515 (inactive),2.84,0.882 (inactive),0.36,-0.195,0.44,0.272
C[N+](C)(C)CCCC[C@@H]1NC(=O)[C@@H]2C[C@H](C(=O)O)[C@H](c3ccc(O)cc3)N2C1=O,1.26,-0.752,-0.119,-0.695,-1.77,-0.0673,-0.118,0.0902 (inactive),-0.639,-0.137,-0.701,0.151 (inactive),0.229 (inactive),-1.27 (inactive),-0.972,0.0772 (inactive),-0.0943,-0.342,-0.694,-0.269
